Experimental data published in PubChem BioAssay AID588475 (Sanford-Burnham Center for Chemical Genomics, 2011).
In all, about 350,000 compounds went through this assay and about 2,100 (0.6%) were called active.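 How the source made its calls: active means inhibition of the ligand-induced calcium signal above about 50% at the single tested concentration (limit read from the data); inactive means the rest.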 What follows is part of a selection rich in actives, with near analogues and random picks from the rest.

Test: blockers of CRF-evoked CRF-R2/CRF-BP calcium response – cell-based, HEK293, calcium dye fluorescence, uHTS, primary screen (AID 588475)
Conditions: CRF-induced calcium fluorescence, at 11.8 µM, active compounds read high

inhibition, inactive:
COc1cc(OC)cc(C(=O)N[C@H](C(=O)OCC(=O)NC(C)c2ccccc2)C(C)C)c1 (stereo partly drawn) -108%
O=C(Nc1cccc(C(=O)O)c1)/C(=C\c1ccccc1)NC(=O)c1ccc(Br)o1 12.3%
CCOc1ccc(NC(=O)COc2ccc(C(=O)N3CCC(C(N)=O)CC3)cc2OC)cc1 -31.7%
CCn1cc(/C=C2/SC(=S)NC2=O)c(C)n1 13.4%
CCN(CC)CCN(C(=O)c1cc(Cl)sc1Cl)c1nc2cc3c(cc2s1)OCO3 -22.2%
CN(CCC(=O)Nc1cc(S(=O)(=O)N(C)C)ccc1Cl)CC(=O)Nc1ccc(F)cc1 -7.88%
Cn1c(SCC(=O)N2CCCCC2)nc2c(c1=O)SCC2 -10.6%
O=C(O)c1cc([N+](=O)[O-])c(Nc2cccc3ccccc23)c([N+](=O)[O-])c1 42.1%
O=C(CCS(=O)(=O)c1ccc(Br)cc1)NCCc1ccc(Cl)cc1 -3.71%
CCOC(=O)c1cc2occc2n1CC(=O)NC1CCC(C)CC1 (stereo not drawn) 4.37%
O=C(Cc1cccs1)N/N=C/c1ccc(OCc2ccccc2)cc1 -49.7%
COc1ccc(OC)c(S(=O)(=O)Nc2c(C)nn(C)c2C)c1 6.33%
CC(=O)n1cc([C@H]2C=C(C(=O)N3CCOCC3)O[C@@H](OCc3ccc(CO)cc3)C2)c2ccccc21 -5.43%
Cc1ccc(/C=N/NC(=S)NC2CCCCC2)o1 -28.4%
O=C(CN1CCC(NC(=O)Nc2ccccc2)CC1)Nc1cccc([N+](=O)[O-])c1 13.2%
NC(=O)CSC1=Nc2ccccc2C2=NC(CCC(=O)NCc3ccc(F)cc3)C(=O)N12 (stereo not drawn) 15.6%
Cc1cccc(C(=O)C(O)(c2ccccc2)C2CCCCC2=O)c1 (stereo not drawn) -14%
O=C(N[C@H]1C/C=C\C(c2ccc(F)cc2)N(Cc2ccccc2)C(=O)C1)OCC1c2ccccc2-c2ccccc21 (stereo partly drawn) -13.4%
Cc1cnc(C(=O)N2CCCC(N3CCN(c4ccccc4F)CC3)C2)cn1 (stereo not drawn) 14.5%
Cc1nonc1C1CCCN1Cc1nc(-c2ccc(F)cc2F)oc1C (stereo not drawn) 17.3%
COc1ccccc1C(=O)N1CCN=C1SCc1cccnc1 11.4%
CN(C(=O)CCNC(=O)Cn1ccc2ccccc2c1=O)c1ccc(Br)cc1 1.39%

inhibition, active:
COc1cccc(C(=O)N2CCCC(CCC(=O)NCc3ccc(F)c(F)c3)C2)c1 (stereo not drawn) 50.4%
COc1ccc(/C=C2\CCc3ccccc3C2=O)c(OC)c1OC 89.8%
O=C(c1[nH]ncc1-c1ccc(Cl)cc1)C1CO1 (stereo not drawn) 98.5%
Cc1cc(OCCCC(=O)Nc2cc(S(=O)(=O)N3CCOCC3)ccc2N2CCOCC2)ccc1Cl 62.5%
COc1ccc(CCNC2=C(Cl)C(=O)N(Cc3ccccc3)C2=O)cc1OC 54%
N#C/C(=C(/O)Cc1cccc2ccccc12)c1nc2ccccc2s1 60.4%
